Inconclusive results are not listed. Activity calls are given as the source filed them. How the source made its calls, unless noted: active means hit-call score of the fitted dose curve at least 0.9, where 1 is the maximum; inactive means score below 0.9.
Columns and labels:
[1] = ATG_NFI_CIS: Attagene CIS-FACTORIAL HepG2 Assay for human Nuclear Factor I (NFI) (AID 2282989); settings: HepG2 cis-regulatory reporter, NFI response element transcription; actives raise or lower the signal
Procedure, shortened: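 Transfected HepG2 liver cells, exposed 24 h, supplied total RNA for oligo(dT) reverse transcription and reporter-specific PCR. Labelled, HpaI-cut fragments were sized by capillary electrophoresis; DMSO set the baseline for bidirectional fitting.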

[2] = biological target: Myc proto-oncogene protein (Homo sapiens) (UniProt P01106); assay: ATG_Myc_CIS: Attagene CIS-FACTORIAL HepG2 Assay for human Myelocytomatosis (Myc) Proto-Oncogene Transcription Factor (AID 2282990); settings: HepG2, Attagene cis-reporter transcription factor activity; actives raise or lower the signal
Chain of Myc proto-oncogene protein (Homo sapiens) (P01106 whole entry, looked up, the tested form may be a part): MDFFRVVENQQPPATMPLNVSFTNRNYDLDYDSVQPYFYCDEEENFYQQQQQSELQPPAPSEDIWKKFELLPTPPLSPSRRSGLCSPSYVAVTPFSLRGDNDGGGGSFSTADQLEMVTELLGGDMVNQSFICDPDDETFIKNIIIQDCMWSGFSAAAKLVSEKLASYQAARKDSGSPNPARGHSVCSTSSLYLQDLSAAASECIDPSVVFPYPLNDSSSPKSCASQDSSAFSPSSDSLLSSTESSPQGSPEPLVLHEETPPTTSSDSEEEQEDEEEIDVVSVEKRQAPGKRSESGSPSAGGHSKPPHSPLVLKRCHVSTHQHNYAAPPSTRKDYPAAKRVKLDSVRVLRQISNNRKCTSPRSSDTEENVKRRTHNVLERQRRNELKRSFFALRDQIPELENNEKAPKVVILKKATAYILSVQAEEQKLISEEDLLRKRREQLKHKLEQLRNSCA
Procedure, shortened: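 Fluorescence intensity of reporter-specific cDNA fragments, separated by capillary electrophoresis, gives the signal. Transfected HepG2 cells carrying cis-promoter reporter constructs are incubated with compound for 24 h; DMSO serves as baseline.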

[3] = ATG_NF_kB_CIS: Attagene CIS-FACTORIAL HepG2 Assay for human Nuclear Factor Kappa B (NF-kB) (AID 2282991); settings: HepG2 Attagene cis-factorial NF-kB reporter mRNA; actives raise or lower the signal
Procedure, shortened: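 Fluorescence of labelled RT-PCR products separated by capillary electrophoresis gives reporter mRNA levels from transfected HepG2 cells exposed 24 h; values are fitted in both directions relative to DMSO.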

[4] = ATG_NRF2_ARE_CIS: Attagene CIS-FACTORIAL HepG2 Assay for human Nuclear Factor Erythroid 2 Related Factor 2 (NFR2) response to Antioxidant Response Elements (ARE) (AID 2282992); settings: HepG2 Attagene ARE/NRF2 reporter, transcription factor activity; actives raise or lower the signal
Procedure, shortened: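 HepG2 cells transiently transfected with multiplexed cis-element reporter constructs, 24 h after chemical dosing; reporter mRNA quantified by RT-PCR, fluorescent primer extension, HpaI digestion and capillary electrophoresis. Bidirectional fit relative to DMSO.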

[5] = ATG_Oct_MLP_CIS: Attagene CIS-FACTORIAL HepG2 Assay for human Octamer-Binding Transcription Factor (Oct) (AID 2282993); settings: HepG2 Attagene cis-factorial Oct reporter, mRNA; actives raise or lower the signal
Procedure, shortened: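 Using HepG2 cells bearing transfected cis-reporter constructs, mRNA induction was read after 24 h by fluorescent RT-PCR and capillary electrophoresis, with DMSO defining baseline for gain- or loss-of-signal fits.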

[6] = biological target: Cellular tumor antigen p53 (Homo sapiens) (UniProt P04637); assay: ATG_p53_CIS: Attagene CIS-FACTORIAL HepG2 Assay for human p53 Transcription Factor (AID 2282994); settings: HepG2 p53 cis-element reporter, Attagene mRNA; actives raise or lower the signal
Chain of Cellular tumor antigen p53 (Homo sapiens) (P04637 whole entry, looked up): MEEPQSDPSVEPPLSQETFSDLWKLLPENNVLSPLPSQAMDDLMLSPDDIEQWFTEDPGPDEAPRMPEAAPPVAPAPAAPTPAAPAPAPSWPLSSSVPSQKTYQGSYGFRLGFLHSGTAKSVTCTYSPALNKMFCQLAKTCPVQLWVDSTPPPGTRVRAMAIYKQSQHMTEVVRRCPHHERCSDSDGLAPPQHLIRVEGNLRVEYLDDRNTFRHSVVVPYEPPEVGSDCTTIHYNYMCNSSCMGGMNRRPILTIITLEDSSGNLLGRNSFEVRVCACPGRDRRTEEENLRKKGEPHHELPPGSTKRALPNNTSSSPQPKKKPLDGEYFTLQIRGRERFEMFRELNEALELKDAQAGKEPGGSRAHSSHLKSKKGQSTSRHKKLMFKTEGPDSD
Procedure, shortened: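 HepG2 cells transiently transfected with cis-regulated multiple reporter transcription units, dosed 24 h. Reporter mRNA measured by RT-PCR, 6-FAM primer extension, HpaI digestion and capillary electrophoresis; bidirectional fit relative to DMSO.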

[7] = BSK_3C_TissueFactor: BioMAP Diversity Plus: 3C Assay for Tissue Factor Biomarker Activity (AID 2282997); settings: BioMAP 3C HUVEC, tissue factor biomarker readout; actives raise or lower the signal
Procedure, shortened: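 Human vascular primary cells (umbilical vein endothelium) received test chemical; Tissue Factor was determined by ELISA at 24 h, and both gain and loss of signal versus DMSO were fitted.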

[8] = BSK_3C_uPAR: BioMAP Diversity Plus: 3C Assay for Urokinase-type plasminogen activator receptor (uPAR) Biomarker Activity (AID 2282998); settings: BioMAP 3C HUVEC, uPAR biomarker ELISA; actives raise or lower the signal
Procedure, shortened: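 In this endothelial cell-based assay, human umbilical vein primary cells were treated with chemicals and harvested at 24 h. uPAR was quantified using ELISA, with gains or losses fitted relative to DMSO controls.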

[9] = BSK_3C_VCAM1: BioMAP Diversity Plus: 3C Assay for Vascular cell adhesion molecule 1 (VCAM1) Biomarker Activity (AID 2282999); settings: BioMAP 3C HUVEC, VCAM1 ELISA, cytokine-stimulated; actives raise or lower the signal
Procedure, shortened: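 Human umbilical vein endothelial cells (3C system), biomarker read by ELISA 24 h after dosing; bidirectional fit against DMSO baseline. Cytotoxicity tracked by SRB total-protein staining in parallel cultures at biomarker time.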

[10] = BSK_4H_Eotaxin3: BioMAP Diversity Plus: 4H Assay for Eotaxin 3 Biomarker Activity (AID 2283000); settings: primary human endothelial cells (HUVEC); actives raise or lower the signal;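 further: CCL26 protein level quantified by ELISA in parallel with SRB cytotoxicity check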
Procedure, shortened: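 Readout is Eotaxin-3 (CCL26) level by ELISA in primary human umbilical vein endothelial cells harvested 24 h after chemical exposure; activity fitted in both directions against DMSO control.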

[11] = read-out: Intercellular Adhesion Molecule 1 (ICAM1), ICAM1 (gene 3383); assay: BSK_3C_ICAM1: BioMAP Diversity Plus: 3C Assay for Intercellular Adhesion Molecule 1 (ICAM1) Biomarker Activity (AID 2283003); settings: primary human endothelial cells (HUVEC); actives raise or lower the signal
Procedure, shortened: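 Human vascular endothelial primary cells, 3C conditions, 24 h treatment. ICAM-1 by ELISA.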

[12] = biological target: human Retinoic Acid Receptor beta (RARb), RARB (gene 5915) (UniProt P10826); assay: ATG_RARb_TRANS: Attagene TRANS-FACTORIAL HepG2 Assay for human Retinoic Acid Receptor beta (AID 2283004; active means hit-call score of the fitted dose curve at least 0.9, where 1 is the maximum)
Chain of human Retinoic Acid Receptor beta (RARb), RARB (gene 5915) (P10826 whole entry, looked up, the tested form may be a part): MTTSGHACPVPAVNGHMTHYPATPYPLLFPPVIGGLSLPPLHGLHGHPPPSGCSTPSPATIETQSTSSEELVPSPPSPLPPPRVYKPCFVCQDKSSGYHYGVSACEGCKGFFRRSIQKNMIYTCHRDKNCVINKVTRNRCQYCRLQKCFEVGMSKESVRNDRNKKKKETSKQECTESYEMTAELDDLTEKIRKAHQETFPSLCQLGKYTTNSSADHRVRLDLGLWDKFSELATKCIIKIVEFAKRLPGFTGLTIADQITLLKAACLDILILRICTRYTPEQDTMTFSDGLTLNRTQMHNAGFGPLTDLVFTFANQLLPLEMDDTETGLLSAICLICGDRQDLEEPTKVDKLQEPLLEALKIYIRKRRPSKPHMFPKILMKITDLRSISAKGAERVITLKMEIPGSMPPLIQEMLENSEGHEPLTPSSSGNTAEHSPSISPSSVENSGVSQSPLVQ
Procedure, shortened: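 Readout is reporter mRNA induction: RNA reverse-transcribed, PCR-amplified, FAM-labelled, HpaI-cut and resolved by capillary electrophoresis. Transiently transfected HepG2 cells carrying exogenous NR–Gal4 chimeras were dosed for 24 h; activity fitted upward relative to DMSO.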

[13] = biological target: Retinoic acid receptor alpha (Homo sapiens) (UniProt P10276); assay: ATG_RARa_TRANS: Attagene TRANS-FACTORIAL HepG2 Assay for human Retinoic Acid Receptor alpha (RARa) (AID 2283005; active means hit-call score of the fitted dose curve at least 0.9, where 1 is the maximum)
Chain of Retinoic acid receptor alpha (Homo sapiens) (P10276 whole entry, looked up, the tested form may be a part): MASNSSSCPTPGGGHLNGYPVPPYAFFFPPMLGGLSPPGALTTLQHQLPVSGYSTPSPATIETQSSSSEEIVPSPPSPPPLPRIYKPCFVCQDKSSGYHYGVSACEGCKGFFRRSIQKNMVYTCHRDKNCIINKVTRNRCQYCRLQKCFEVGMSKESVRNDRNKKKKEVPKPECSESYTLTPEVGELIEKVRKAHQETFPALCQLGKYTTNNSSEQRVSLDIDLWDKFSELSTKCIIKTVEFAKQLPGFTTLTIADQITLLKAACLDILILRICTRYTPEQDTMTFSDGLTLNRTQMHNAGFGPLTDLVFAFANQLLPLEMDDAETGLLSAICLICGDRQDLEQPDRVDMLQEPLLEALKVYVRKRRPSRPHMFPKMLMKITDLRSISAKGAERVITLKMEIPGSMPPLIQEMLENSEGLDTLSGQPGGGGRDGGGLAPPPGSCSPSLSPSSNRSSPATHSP
Procedure, shortened: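 HepG2 transiently transfected with multiplex GAL4-UAS reporter units including a human RARa–GAL4 chimera; 24 h compound exposure. Reporter mRNA quantified by RT-PCR, 6-FAM labeling and capillary electrophoresis; gain of signal versus DMSO.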

[14] = BSK_3C_Proliferation: Cell Proliferation Assessment in the BioMAP Diversity Plus: 3C Assay (AID 2283006); settings: primary human endothelial cells (HUVEC);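 on AC50: potency may reflect either rise or fall in cell number versus DMSO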
Procedure, shortened: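 Proliferation of human vascular endothelial primary cells after 48 h dosing, quantified as SRB-stained protein at 560 nm relative to DMSO.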

[15] = biological target: human Retinoic Acid Receptor gamma (RARg), RARG (gene 5916) (UniProt P13631); assay: ATG_RARg_TRANS: Attagene TRANS-FACTORIAL HepG2 Assay for human Retinoic Acid Receptor gamma (RARg) (AID 2283009; active means hit-call score of the fitted dose curve at least 0.9, where 1 is the maximum)
Chain of human Retinoic Acid Receptor gamma (RARg), RARG (gene 5916) (P13631 whole entry, looked up, the tested form may be a part): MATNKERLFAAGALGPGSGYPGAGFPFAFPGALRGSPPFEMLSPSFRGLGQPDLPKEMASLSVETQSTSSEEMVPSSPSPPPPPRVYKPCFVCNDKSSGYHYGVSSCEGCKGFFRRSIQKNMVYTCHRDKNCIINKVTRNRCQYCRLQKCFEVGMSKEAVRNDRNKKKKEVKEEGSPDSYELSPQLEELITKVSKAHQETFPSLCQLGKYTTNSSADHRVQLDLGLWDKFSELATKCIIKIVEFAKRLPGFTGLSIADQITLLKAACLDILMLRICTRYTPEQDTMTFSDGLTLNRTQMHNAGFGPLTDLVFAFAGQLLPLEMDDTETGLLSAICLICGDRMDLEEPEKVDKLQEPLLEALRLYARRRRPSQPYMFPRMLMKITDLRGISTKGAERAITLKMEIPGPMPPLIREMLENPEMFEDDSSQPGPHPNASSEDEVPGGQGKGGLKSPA
Procedure, shortened: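 HepG2, RARg-GAL4 TRANS system, 24 h exposure; reporter mRNA by RT-PCR + CE fluorescence; increase over DMSO.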

[16] = biological target: human Peroxisome Proliferator-activated Receptor alpha (PPARa), PPARA (gene 5465) (UniProt Q07869); assay: ATG_PPARa_TRANS: Attagene TRANS-FACTORIAL HepG2 Assay for human Peroxisome Proliferator-activated Receptor alpha (PPARa) (AID 2283001; active means hit-call score of the fitted dose curve at least 0.9, where 1 is the maximum)
Chain of human Peroxisome Proliferator-activated Receptor alpha (PPARa), PPARA (gene 5465) (Q07869 whole entry, looked up, the tested form may be a part): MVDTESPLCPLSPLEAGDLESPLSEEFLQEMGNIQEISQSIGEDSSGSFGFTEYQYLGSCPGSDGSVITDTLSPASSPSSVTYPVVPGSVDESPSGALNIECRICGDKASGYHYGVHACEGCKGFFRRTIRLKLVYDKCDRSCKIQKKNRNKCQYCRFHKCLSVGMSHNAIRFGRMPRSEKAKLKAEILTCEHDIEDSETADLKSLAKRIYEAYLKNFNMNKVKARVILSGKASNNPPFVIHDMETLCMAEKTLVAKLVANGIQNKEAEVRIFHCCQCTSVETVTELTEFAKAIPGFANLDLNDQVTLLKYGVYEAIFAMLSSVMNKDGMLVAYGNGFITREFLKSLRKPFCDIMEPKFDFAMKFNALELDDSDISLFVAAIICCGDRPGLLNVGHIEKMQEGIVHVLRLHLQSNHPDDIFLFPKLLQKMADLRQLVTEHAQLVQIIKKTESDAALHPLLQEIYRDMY
Procedure, shortened: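 Measures transcriptional activity of an exogenous chimeric PPARa-Gal4 protein in transiently transfected HepG2 cells after 24 h dosing. Reporter mRNA quantified via RT-PCR and capillary electrophoresis; DMSO served as negative control.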

[17] = biological target: Peroxisome proliferator-activated receptor gamma (Homo sapiens) (UniProt P37231); assay: ATG_PPARg_TRANS: Attagene TRANS-FACTORIAL HepG2 Assay for human Peroxisome Proliferator-activated Receptor-gamma (PPARg) (AID 2283007; active means hit-call score of the fitted dose curve at least 0.9, where 1 is the maximum)
Chain of Peroxisome proliferator-activated receptor gamma (Homo sapiens) (P37231 whole entry, looked up): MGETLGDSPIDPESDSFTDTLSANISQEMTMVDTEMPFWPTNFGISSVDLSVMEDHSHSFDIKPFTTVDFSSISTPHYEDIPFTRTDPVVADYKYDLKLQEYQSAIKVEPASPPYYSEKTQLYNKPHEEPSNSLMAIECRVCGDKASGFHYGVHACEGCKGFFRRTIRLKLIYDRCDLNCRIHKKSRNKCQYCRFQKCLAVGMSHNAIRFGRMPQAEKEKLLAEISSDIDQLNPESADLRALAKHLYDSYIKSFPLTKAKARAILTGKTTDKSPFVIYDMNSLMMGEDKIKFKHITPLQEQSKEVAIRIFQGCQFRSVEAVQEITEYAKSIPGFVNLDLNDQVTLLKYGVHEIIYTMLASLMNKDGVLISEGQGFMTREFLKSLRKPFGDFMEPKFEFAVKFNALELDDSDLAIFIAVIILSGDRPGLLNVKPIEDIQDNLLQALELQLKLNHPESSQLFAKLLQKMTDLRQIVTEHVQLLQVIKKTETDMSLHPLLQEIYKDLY
Procedure, shortened: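 Twenty-four hours after chemical dosing of transiently transfected HepG2 cells, isolated RNA was converted to cDNA, reporter sequences amplified and 6-FAM-labelled, then HpaI-digested and analysed by capillary electrophoresis. Signal increase against DMSO was fitted.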

[18] = biological target: Nuclear receptor subfamily 1 group I member 2 (Homo sapiens) (UniProt O75469); assay: ATG_PXR_TRANS: Attagene TRANS-FACTORIAL HepG2 Assay for human Pregnane X Receptor (PXR) (AID 2283008; active means hit-call score of the fitted dose curve at least 0.9, where 1 is the maximum)
Chain of Nuclear receptor subfamily 1 group I member 2 (Homo sapiens) (O75469 whole entry, looked up, the tested form may be a part): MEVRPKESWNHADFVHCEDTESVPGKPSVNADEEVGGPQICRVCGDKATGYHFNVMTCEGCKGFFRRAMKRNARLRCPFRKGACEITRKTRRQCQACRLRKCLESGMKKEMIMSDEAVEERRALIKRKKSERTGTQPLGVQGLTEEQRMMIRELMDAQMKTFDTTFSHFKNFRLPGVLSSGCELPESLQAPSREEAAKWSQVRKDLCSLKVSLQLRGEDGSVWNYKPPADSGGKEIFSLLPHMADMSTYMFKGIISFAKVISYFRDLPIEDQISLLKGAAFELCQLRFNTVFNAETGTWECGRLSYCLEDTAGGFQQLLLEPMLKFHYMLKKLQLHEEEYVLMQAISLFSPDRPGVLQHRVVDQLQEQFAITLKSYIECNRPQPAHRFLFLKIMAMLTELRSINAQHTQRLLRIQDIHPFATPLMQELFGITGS
Procedure, shortened: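 HepG2 cells transiently transfected with GAL4-UAS reporter units and PXR-Gal4 chimera, exposed 24 h. Reporter mRNA quantified by RT-PCR, fluorescent labelling, HpaI digestion and capillary electrophoresis; gain of signal vs DMSO.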

[19] = biological target: human Peroxisome Proliferator-activated Receptor delta (PPARd), PPARD (gene 5467) (UniProt Q03181); assay: ATG_PPARd_TRANS: Attagene TRANS-FACTORIAL HepG2 Assay for human Peroxisome Proliferator-activated Receptor delta (PPARd) (AID 2283002; active means hit-call score of the fitted dose curve at least 0.9, where 1 is the maximum)
Chain of human Peroxisome Proliferator-activated Receptor delta (PPARd), PPARD (gene 5467) (Q03181 whole entry, looked up, the tested form may be a part): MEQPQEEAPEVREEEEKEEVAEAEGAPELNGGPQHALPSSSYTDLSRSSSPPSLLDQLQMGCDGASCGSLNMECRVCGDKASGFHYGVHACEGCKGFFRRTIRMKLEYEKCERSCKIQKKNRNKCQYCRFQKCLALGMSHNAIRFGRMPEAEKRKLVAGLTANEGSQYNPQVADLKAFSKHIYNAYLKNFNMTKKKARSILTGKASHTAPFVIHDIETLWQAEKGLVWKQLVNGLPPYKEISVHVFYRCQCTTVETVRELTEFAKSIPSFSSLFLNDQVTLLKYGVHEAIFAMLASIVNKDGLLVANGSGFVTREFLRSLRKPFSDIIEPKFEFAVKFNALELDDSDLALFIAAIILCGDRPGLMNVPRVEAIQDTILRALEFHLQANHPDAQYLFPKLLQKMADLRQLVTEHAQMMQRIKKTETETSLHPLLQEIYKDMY
Procedure, shortened: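 Fluorescence from capillary electrophoresis of labelled RT-PCR reporter fragments gives the signal; DMSO sets baseline. Cells: HepG2 transiently carrying GAL4-UAS reporter units plus chimeric nuclear receptor-Gal4 proteins, exposed to chemicals for 24 h.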

[20] = biological target: human RAR-related Orphan Receptor beta (RORb), RORB (gene 6096) (UniProt Q92753); assay: ATG_RORb_TRANS: Attagene TRANS-FACTORIAL HepG2 Assay for human RAR-related Orphan Receptor beta (RORb) (AID 2283010; active means hit-call score of the fitted dose curve at least 0.9, where 1 is the maximum)
Chain of human RAR-related Orphan Receptor beta (RORb), RORB (gene 6096) (Q92753 whole entry, looked up, the tested form may be a part): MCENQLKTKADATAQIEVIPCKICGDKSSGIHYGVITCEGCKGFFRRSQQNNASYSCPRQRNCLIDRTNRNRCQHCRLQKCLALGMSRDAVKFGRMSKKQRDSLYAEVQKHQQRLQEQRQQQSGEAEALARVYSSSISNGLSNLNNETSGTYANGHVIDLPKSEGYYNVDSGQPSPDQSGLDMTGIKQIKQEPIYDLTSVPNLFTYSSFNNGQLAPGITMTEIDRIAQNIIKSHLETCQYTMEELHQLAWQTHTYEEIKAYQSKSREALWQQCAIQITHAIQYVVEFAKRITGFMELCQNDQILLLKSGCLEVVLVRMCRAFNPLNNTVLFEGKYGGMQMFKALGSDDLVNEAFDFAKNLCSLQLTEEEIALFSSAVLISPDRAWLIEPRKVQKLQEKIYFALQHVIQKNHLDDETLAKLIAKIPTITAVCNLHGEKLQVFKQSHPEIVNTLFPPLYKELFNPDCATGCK
Procedure, shortened: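 In this TRANS-format test, human HepG2 cells express chimeric NR-Gal4 fusion proteins driving GAL4-UAS reporters. After 24 h dosing, reporter transcripts are measured by fluorescent RT-PCR/capillary electrophoresis, with DMSO as negative control.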

Measured: AC50

Cc1ccc(N=C=O)cc1N=C=O
active: [14] 13.9 µM
not listed: [16] | [17] | [18] | [19] | [20]
inactive: all other assays above

CN(C)c1ccc(C(=O)c2ccc(N(C)C)cc2)cc1
active: [8] 3.34 µM | [14] 1.68 µM | [17] 6.44 µM
not listed: [12] | [13] | [15] | [19] | [20]
inactive: all other assays above

Cc1ccc([N+](=O)[O-])cc1
not listed: [3] | [12] | [13] | [15] | [16] | [17] | [20]
inactive: all other assays above

CCOc1cccc(C2(N3CCN(c4ccccc4)CC3)CCC(C)CC2)c1 (stereo not given)
not listed: [3] | [13] | [18] | [20]
inactive: all other assays above

Clc1ccccc1Cl
not listed: [6] | [12] | [13] | [15] | [18] | [19] | [20]
inactive: all other assays above

O=C(O)C1C2CCC(O2)C1C(=O)O (stereo not given)
active: [4] 34.7 µM | [5] 75.4 µM | [6] 100 µM | [9] 21 µM | [14] 20.5 µM
not listed: [3] | [12] | [17] | [20]
inactive: all other assays above

O=C1CCCO1
not listed: [3] | [13] | [15] | [18] | [20]
inactive: all other assays above

CN(C)c1ccccc1
not listed: [3] | [12] | [13] | [15] | [17] | [18] | [19]
inactive: all other assays above

N#CC(Br)Br
active: [4] 74.8 µM
not listed: [6] | [12] | [13] | [15] | [16] | [20]
inactive: all other assays above

Source: PubChem BioAssay (EPA / NIEHS)
